Measured values published in PubChem BioAssay AID651551 (Sanford-Burnham Center for Chemical Genomics, 2012).

Assay: GAPDH versus PEG-3 reporter suppression – cell-based, luminescence, counter-screen for PEG-3 promoter inhibitor project, SAR follow-up (AID 651551)
Settings: HeLa PEG-Prom / GAPDH luciferase reporter, 6 or 24 h, run 1, 24 h; at 99 µM (top of the series)

Compound | inhibition % (higher = more inhibition)
Cc1ccc(Cl)cc1Nc1nc(-c2sc(NC(=O)c3ccco3)nc2C)cs1 | 78%
COc1ccc(-n2nc(C(=O)NCC(=O)Nc3cccc(OC)c3)c3ccccc3c2=O)cc1 | 28.1%
COCCCNC(=O)c1ccc(Cn2c(=O)c3ccccc3n(Cc3ccccc3C#N)c2=O)cc1 | 73.3%
CCn1nc(C(=O)Nc2nc(-c3ccccn3)cs2)c2ccccc2c1=O | 32.8%
CCCn1nc(C(=O)Nc2nc(-c3ccncc3)cs2)c2ccccc2c1=O | 88.9%
O=C(Nc1nccs1)c1nn(-c2ccccc2)c(=O)c2ccccc12 | 38.3%
Cc1nc(NC(=O)c2ccccc2)sc1-c1csc(Nc2ccccc2Cl)n1 | 22.6%
O=C(Nc1nc2ccccc2s1)c1nn(-c2ccccc2)c(=O)c2ccccc12 | 40.7%
CCCn1nc(C(=O)Nc2nc3ccccc3s2)c2ccccc2c1=O | 37.5%
Cc1nc(NC(=O)c2ccccc2)sc1-c1csc(Nc2cccc(Cl)c2C)n1 | 43.1%
Cc1nc(NC(=O)c2ccccc2)sc1-c1csc(Nc2ccccc2)n1 | 92%
Cc1cc(NC(=O)c2ccccc2)n(-c2nc3ccccc3[nH]2)n1 | 14.1%
COc1ccc(-n2nc(C(=O)NCC(=O)Nc3ccc(OC)c(OC)c3)c3ccccc3c2=O)cc1 | 84.2%
Cc1cc(NC(=O)c2ccccc2)n(-c2nc3ccccc3n2C)n1 | 6.34%
CCn1cc(C(=O)NCc2ccco2)c(=O)c2cc(S(=O)(=O)N3CCCC3)ccc21 | 56.3%
COc1ccc(Cl)cc1Nc1nc(-c2sc(NC(=O)c3ccccc3)nc2C)cs1 | 74.9%
COc1ccc(-n2nc(C(=O)NCC(=O)Nc3cc(OC)c(OC)c(OC)c3)c3ccccc3c2=O)cc1OC | 69.6%
Cc1cc(NC(=O)c2ccccc2C)n(-c2nc3ccccc3[nH]2)n1 | 57.6%
COc1ccccc1Nc1nc(-c2sc(NC(=O)c3ccco3)nc2C)cs1 | 68.4%
O=C(Nc1nc(-c2ccccc2)cs1)c1nn(-c2ccccc2)c(=O)c2ccccc12 | 23.5%
Cc1cc(NC(=O)c2cccc(C)c2C)n(-c2nc3ccccc3[nH]2)n1 | 27.5%
CCCn1nc(C(=O)Nc2nc(-c3ccccn3)cs2)c2ccccc2c1=O | 73.2%
Cc1cc(NC(=O)c2ccccc2C(F)(F)F)n(-c2nc3ccccc3[nH]2)n1 | 97.3%
